Hit rate of the full screen: of about 2,100 compounds, about 770 (37%) were called active. Some of the results follow. A number with no mark means an inactive call.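 Rule for the calls: active = by-eye trace score of 1 for enhancers or -1 for inhibitors, so actives lie on both sides (some results past the limit were not filed as active); inactive = score 0, or 3 fluorescent, or 4 baseline rise.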

This assay deals with G protein-activated inward rectifier potassium channel 2 (Homo sapiens) + G protein-activated inward rectifier potassium channel 1 (Homo sapiens) (UniProt P48051+P48549). The assay is described as follows: GIRK1/2 thallium flux modulators, retest, confirmation, cell-based, HEK293 rmGlu8/hGIRK1/2, FluoZin-2 (AID 623911). The conditions noted are these: HEK293 rmGlu8/hGIRK1/2, thallium flux FluoZin-2; actives lie on both sides; glutamate co-added at its EC20 level.
Sequence of G protein-activated inward rectifier potassium channel 2 (Homo sapiens) + G protein-activated inward rectifier potassium channel 1 (Homo sapiens) (P48051 whole entry, looked up): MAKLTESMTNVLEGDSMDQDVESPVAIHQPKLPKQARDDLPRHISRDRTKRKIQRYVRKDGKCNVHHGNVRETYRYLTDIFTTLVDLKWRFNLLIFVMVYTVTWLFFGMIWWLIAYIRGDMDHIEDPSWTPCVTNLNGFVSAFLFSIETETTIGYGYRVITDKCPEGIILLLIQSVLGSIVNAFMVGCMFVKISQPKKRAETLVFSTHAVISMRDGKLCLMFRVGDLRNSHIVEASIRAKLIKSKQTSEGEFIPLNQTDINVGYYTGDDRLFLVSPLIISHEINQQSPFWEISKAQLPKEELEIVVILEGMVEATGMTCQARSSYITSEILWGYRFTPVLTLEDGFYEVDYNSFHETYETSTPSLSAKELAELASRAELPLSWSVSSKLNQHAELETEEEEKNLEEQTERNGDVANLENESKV
Sequence of G protein-activated inward rectifier potassium channel 2 (Homo sapiens) + G protein-activated inward rectifier potassium channel 1 (Homo sapiens) (P48549 whole entry, looked up): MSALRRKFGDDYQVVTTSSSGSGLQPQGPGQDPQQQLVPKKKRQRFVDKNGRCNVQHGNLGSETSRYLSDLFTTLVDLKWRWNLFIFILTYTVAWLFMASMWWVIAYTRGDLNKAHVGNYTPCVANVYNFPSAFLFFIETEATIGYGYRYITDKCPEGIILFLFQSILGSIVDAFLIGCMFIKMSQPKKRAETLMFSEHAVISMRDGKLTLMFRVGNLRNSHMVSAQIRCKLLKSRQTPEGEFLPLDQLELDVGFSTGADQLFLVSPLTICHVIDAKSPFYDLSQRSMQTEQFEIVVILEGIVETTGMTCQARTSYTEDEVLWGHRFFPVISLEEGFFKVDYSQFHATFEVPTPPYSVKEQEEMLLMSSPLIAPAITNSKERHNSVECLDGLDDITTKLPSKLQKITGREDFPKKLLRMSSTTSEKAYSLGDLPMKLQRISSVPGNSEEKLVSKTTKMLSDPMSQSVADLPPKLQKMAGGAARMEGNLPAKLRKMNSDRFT
Consider `CCN(CC)S(=O)(=O)c1cccc(-c2n[nH]c(=S)n2/N=C/c2ccc(C(=O)OC)cc2)c1`, for which the manual score is 0.

As for `O=C1CCC(/C=C/c2ccccc2)=NN1Cc1ccc(Cl)c(Cl)c1`, the manual score was 0.

Regarding `CN=C1SC(C(=O)O)CC(=O)N1C` (stereo not given), the manual score is 0.

As for `S=C(N/N=C/c1ccc(Cl)cc1)N1CCOCC1`, the manual score is 1 (active).

For the molecule `CCOC(=O)CN(C(=O)CSc1nnc(Cc2ccccc2)n1-c1ccc(C)cc1)c1ccccc1`, the manual score is -1 (active).

On to `Fc1ccc(NC(=S)Nc2ccccc2OC(F)F)cc1Cl`, for which the manual score was 1 (active).

As for `O=C(NC(=S)NCc1ccc(-c2nc3ccccc3s2)cc1)c1ccco1`, the manual score is 0.

As for `O=C(c1ccccc1Oc1ccccc1)N1CCN(c2ccccc2)CC1`, the manual score is -1 (active).

For `N#Cc1ccsc1NC(=O)CN1CCN(c2ccc(O)cc2)CC1`, the manual score is 0.

For `CCOC(=O)N1CCC(NC(=O)c2cnn3c2NC(c2ccco2)CC3C(F)(F)F)CC1` (stereo not given), the manual score was 0.

Regarding `Cn1c(=O)cc(OCCCC(=O)NCc2ccc3c(c2)OCO3)c2ccccc21`, the manual score is 0.

`CN(C)c1ccc(/C=N\NC(=S)SCN2C(=O)C3CCC(C)(C2=O)C3(C)C)cc1` (stereo not given): the manual score is 0.

As to `CC1CCCCN1Cc1nc2c(c(=O)n(C)c(=O)n2C)n1CCc1ccccc1` (stereo not given), the manual score is -1 (active).

As for `CCOc1cc(N2CCOCC2)c(OCC)cc1NC(=O)COC(=O)CCc1c[nH]c2ccccc12`, the manual score was 0.

As for `COc1ccccc1-n1cnnc1SCC(=O)c1cc(C)n(Cc2cccs2)c1C`, the manual score was -1 (active).

As for `CC(C)C(=O)Nc1nnn(C)n1`, the manual score was 0.

As for `O=c1[nH]c2ccc(Cl)cc2c(=O)n1Cc1ccco1`, the manual score was 0.

Regarding `Cc1ccc(N2C=Nc3ccc(C)c4nc(C)cc2c34)cc1`, the manual score was -1 (active).

Turning to `CCCCN(CCCC)C(=S)N/N=C/c1c(C)[nH]n(-c2ccccc2)c1=O`, the manual score was 1 (active).

Turning to `Cc1[nH]n2c(=O)cc(C(C)(C)C)nc2c1-c1ccccc1`, the manual score is 1 (active).

With `COC(=O)c1cc2sccc2n1CC(=O)N1CCCc2ccccc21`, the manual score was -1 (active).

With `OC(CN1C2=NCCCN2c2ccccc21)c1ccc(Br)cc1` (stereo not given), the manual score is -1 (active).

`COc1cc(OC)c2nc(C)c3c(c2c1)N(c1ccc(O)cc1)CC3`: the manual score was -1 (active).

Turning to `CCCCOC(=O)c1ccc(NC(=S)NC(=O)c2c(Cl)cnn2CC)cc1`, the manual score was 1 (active).

As for `CCN=c1scc(-c2ccco2)n1/N=C/c1ccc(O)cc1`, the manual score is 0.

Regarding `CCOC(=O)CSc1nc2ccc(Nc3nc(N4CCOCC4)nc(N4CCOCC4)n3)cc2s1`, the manual score is 0.

Consider `CCCOc1ccc(C(=O)NNC(=S)NC(=O)CC)cc1`, for which the manual score was 1 (active).

As for `CSc1nc(-c2ccccc2)[nH]c(=S)c1C(C)=O`, the manual score is 1 (active).

As to `COC(=O)C(C)Sc1nc2c(c(=O)n(C)c(=O)n2C)n1Cc1cccc(C)c1` (stereo not given), the manual score is 0.

As for `O=C(c1ccc(CS(=O)(=O)c2ccc(Br)cc2)o1)N1CCN(c2ncccn2)CC1`, the manual score is 0.

With `COc1cc(/C=C(\C#N)C(=O)Nc2cccnc2)ccc1OC(C)C`, the manual score is 0.

As to `S=C(Nc1ccc(Oc2ccccc2)cc1)NC1CCCC1`, the manual score is 1 (active).

As for `CCOC(=O)C(CCCCOc1cccc(CC)c1)C(=O)OCC`, the manual score was 0.

For the molecule `FC(F)(F)c1cccc(NC(=S)NCc2ccccc2)c1`, the manual score was 1 (active).

For the molecule `C/C(=N\NC(=S)NC(C)C)c1ccc(Cl)s1`, the manual score was 1 (active).

Regarding `Cc1ccc(C2CC2c2n[nH]c(=S)n2-c2ccc(Cl)cc2)cc1` (stereo not given), the manual score was 0.

With `Cc1ccccc1NC1=C(Cl)C(=O)OC1OC(=O)c1ccco1` (stereo not given), the manual score is 0.

On to `O=C(c1cccc(F)c1)N1CCN(C(=O)c2cc(-c3ccc(Cl)cc3Cl)on2)CC1`, for which the manual score is 0.

As for `CC(C)(C)CC(C)(C)NCC(O)COc1c(F)cc(Br)cc1F` (stereo not given), the manual score is -1 (active).

For the molecule `Cc1ccc(-c2cc(-c3cccs3)[nH]n2)c(O)c1`, the manual score is 0.

`O=c1c(-c2ccc(Cl)cc2)[n+]([O-])c2ccccc2n1O`: the manual score was 2.

In the case of `Cc1c(C#N)c2ccccc2n1CC(=O)O`, the manual score was 0.

Turning to `N#C/C(=N\Nc1ccc(Cl)cc1)C(=O)c1ccccc1`, the manual score was -1 (active).

As for `CC12CC3CC(C)(C1)CC(C(=O)NC(=S)N1CCOCC1)(C3)C2`, the manual score was 0.5.

In the case of `CC(C)CNC(=S)NC(=O)c1ccc(F)cc1`, the manual score is 1 (active).

For `COc1ccc(CNCCC(c2ccc(F)cc2)c2ccc(OC)cc2)cc1` (stereo not given), the manual score is -1 (active).

`CN=c1scc(-c2cccs2)n1/N=C/c1ccc(O)c(O)c1O`: the manual score was 0.

For the molecule `CCOC(=O)Cc1csc(NC(=S)NC(=O)c2ccc(C)cc2)n1`, the manual score is 1 (active).

Take `CC(C)CC(=O)NC(=S)N(Cc1ccccc1)Cc1ccccc1`: the manual score is 1 (active).

On to `C/C(=N\NC(=O)c1csc(C)c1C)c1ccc(Cl)s1`, for which the manual score is 0.

Consider `S=c1[nH]nc(-c2ccco2)n1/N=C/c1cccc(Cl)c1Cl`, for which the manual score was 0.

For the molecule `CCCCOc1ccc(C(=O)NNC(=S)NC(=O)CC)cc1`, the manual score is 1 (active).

With `O=C(Nc1nnc(-c2ccc3c(c2)CCCC3)o1)c1ccccc1`, the manual score is 1 (active).

In the case of `CC(/C=N/n1c(C2CCCCC2)n[nH]c1=S)=C\c1ccccc1`, the manual score is 0.

Take `O=C(Oc1c(Cl)cc(Cl)c2cccnc12)c1cccc([N+](=O)[O-])c1`: the manual score was 1 (active).

As for `COc1cc(OC)c(-c2c3cc(O)c(=O)cc-3oc3cc(O)c(O)cc23)cc1OC`, the manual score is 3.

Regarding `CC(=O)Nc1ccc(S(=O)(=O)NC(C(=O)O)C2=CCC=CC2)cc1` (stereo not given), the manual score was 0.

For the molecule `CCCCN(C)C1=Nc2cccc3cccc1c23`, the manual score was -1 (active).

Take `CC1CCc2nn(CC(=O)N3CCN(C(=O)c4ccco4)CC3)cc2C1` (stereo not given): the manual score was 0.

Take `O=C1C(Cl)=C(N2CCOCC2)C(=O)N1c1cccc(Cl)c1`: the manual score is 0.

With `COc1cc(C(=O)NC2CC3CCCC(C2)N3CC(=O)Nc2ccccc2)cc(OC)c1OC` (stereo not given), the manual score is -1 (active).

On to `C=CCn1c(O)c(N=NC(=O)OC(C)(C)C)c2ccccc21`, for which the manual score is 1 (active).

On to `O=C(Nc1cccc(-c2nnc(-c3ccccc3)o2)c1)C1CCCO1` (stereo not given), for which the manual score was 0.

Regarding `Fc1ccccc1NC(=S)N/N=C/c1ccccc1Br`, the manual score was 0.

For the molecule `O=c1c2cc(F)ccc2[nH]c(=S)n1CCCN1CCOCC1`, the manual score is 0.

For the molecule `Cc1cc(O)c(C(C[N+](=O)[O-])c2ccc(Cl)cc2Cl)c(=O)o1` (stereo not given), the manual score is 0.

As to `Cc1ccccc1-n1nnc2c(=O)oc3ccccc3c21`, the manual score was 0.

In the case of `CCCOC(=O)NC(CC)COC(=O)Nc1cccc(C)c1C` (stereo not given), the manual score was 0.

In the case of `CCOc1ccc(-n2c(SC(C)C(=O)OC)nc3c(c2=O)SCC3)cc1` (stereo not given), the manual score was -1 (active).

In the case of `O=C(Nc1cccs1)Nc1c(F)c(F)c(F)c(F)c1F`, the manual score was 1 (active).

As to `Fc1cccc2sc(Nc3nc4ccccc4s3)nc12`, the manual score was 0.

`O=C(NC(=S)Nc1nc2c(ccc3ccccc32)s1)c1cccs1`: the manual score was 0.5.

`O=C(CSc1nc2ccccc2n1CCc1ccccc1)N1CCOCC1`: the manual score was 0.

For the molecule `Cc1ccc(C)c(NC(=S)N=Nc2c(O)n(C)c3ccc(S(=O)(=O)N4CCOCC4)cc23)c1`, the manual score is 0.

Regarding `CCN(CC)CCN1C(=O)c2oc3ccccc3c(=O)c2C1c1ccc(F)cc1` (stereo not given), the manual score is 0.

As for `Cc1cc(NC(=O)Nc2ccccc2)n(-c2ccccc2)n1`, the manual score was 1 (active).

As to `C=CCn1c(SCC(=O)Nc2sc(C)c(C)c2C(=O)OCC)nnc1-c1sc(N)nc1C`, the manual score is -1 (active).

For the molecule `CC(C)(C)C1CCc2c(C(=O)N/N=C/c3cccs3)csc2C1` (stereo not given), the manual score was 0.

On to `SC(COCc1ccccc1)CN1CCN(Cc2ccc3c(c2)OCO3)CC1` (stereo not given), for which the manual score is -0.5.

Consider `CCCCn1c(SCc2nc(N)nc(Nc3ccccc3C)n2)nc2ccccc2c1=O`, for which the manual score is 0.

`CCCCNC(=S)N=Nc1c(O)n(Cc2ccccc2)c2ccccc12`: the manual score was 0.

Take `CCC(=O)Oc1ccc(C/C(=N\O)c2ccc(O)cc2O)o1`: the manual score is 0.

Regarding `Cc1ccccc1-c1nc(CS(=O)(=O)CC(=O)NCCCN2CCCC2)c(C)o1`, the manual score was -1 (active).

On to `O=c1c2cccnc2[nH]c(=S)n1Cc1ccccc1`, for which the manual score was 0.

For `Cc1ccc(OCC(O)Cn2c(=N)n(CCN3CCCCC3)c3ccccc32)cc1` (stereo not given), the manual score was -1 (active).

For `Cc1ccc(C)n1-c1ccc(C(=O)NN)cc1`, the manual score is 0.

`N#CCSc1nc2ccc(N3CCOCC3)cc2c(=O)n1CCc1ccccc1`: the manual score was 0.

Consider `CC1CCCC(NC(=O)Nc2cccs2)C1C` (stereo not given), for which the manual score is 1 (active).

`O=c1c2c(nc3c(-c4ccc(Cl)cc4)c[nH]n13)CCCC2`: the manual score was 0.

Turning to `Cc1cc(C)n(CC(=O)O)n1`, the manual score was 0.

Consider `CN1C(=O)NC(c2ccccc2)C2=C1CN(Cc1ccccc1)C2=O` (stereo not given), for which the manual score is 0.

Take `O=C(Cn1nc(Cc2ccncc2)c2ccccc2c1=O)N1CCN(C(=O)c2ccco2)CC1`: the manual score was 0.

Turning to `O=c1[nH]c2ccccc2n1CCC1CCCCC1`, the manual score was 0.

Consider `COc1ccc(-c2nn(-c3ccccc3)cc2/C=N/n2cnnc2)cc1OC`, for which the manual score is 0.

For `Cc1cccc(C(=O)N2CCC(Cc3ccccc3)CC2)c1[N+](=O)[O-]`, the manual score is -1 (active).

Turning to `O=C(CCCc1nc(-c2ccc(Cl)cc2)no1)N1CCOCC1`, the manual score was 0.

In the case of `CCCCNC(=S)N/N=C1\C(=O)c2cccc3cccc1c23`, the manual score was 0.

On to `CCOC(=O)C(CC)Sc1nnc(COc2ccc(C)cc2)n1-c1ccccc1` (stereo not given), for which the manual score was -1 (active).

As for `COc1ccc(C)cc1S(=O)(=O)Nc1cccc(Cl)c1Cl`, the manual score is 0.

As for `CNC(=S)N=Nc1c(O)[nH]c2ccc(C(C)C)cc12`, the manual score was 0.

Consider `O=C(O)c1oc2ccccc2c1CSc1ccccn1`, for which the manual score was 0.

In the case of `COc1ccc(Nc2nc(C)cc(C)c2C#N)cc1OC`, the manual score was 0.

For `CS(=O)(=O)c1ccc2nc(NC(=O)C3C4C=CC(C4)C3C(=O)O)sc2c1` (stereo not given), the manual score is 0.

Take `COc1ccc(-c2c3c([nH]c(=S)c2C#N)CCC3)cc1`: the manual score is 0.

Take `S=c1[nH]nc(-c2ccco2)n1/N=C/c1ccc(Cl)cc1Cl`: the manual score was 1 (active).
